# Experimental data: PubChem BioAssay AID1778 (Sanford-Burnham Center for Chemical Genomics, 2009)
# Where “and” joins values, the source holds several entries; their conditions need not be identical. Equal values may be shown once. About 260 (0.09%) of roughly 290,000 compounds were called active. The sample holds actives, similar compounds and a random draw of the others, so the mix is not that of the screen. Cut-off read from the data, not from the text of the source: active = inhibition above about 50%; inactive = the rest. Results with a measured potency or affinity are listed apart.
# Molecular target: Kappa-type opioid receptor (Homo sapiens) (UniProt P41145)
# Assay: kappa opioid receptor blockers – cell-based, luminescence, uHTS (AID 1778)
# Conditions: KOR beta-arrestin recruitment, antagonist mode, stronger effect = higher value; at 10 µM unless noted
# Sequence of Kappa-type opioid receptor (Homo sapiens) (P41145 whole entry, looked up): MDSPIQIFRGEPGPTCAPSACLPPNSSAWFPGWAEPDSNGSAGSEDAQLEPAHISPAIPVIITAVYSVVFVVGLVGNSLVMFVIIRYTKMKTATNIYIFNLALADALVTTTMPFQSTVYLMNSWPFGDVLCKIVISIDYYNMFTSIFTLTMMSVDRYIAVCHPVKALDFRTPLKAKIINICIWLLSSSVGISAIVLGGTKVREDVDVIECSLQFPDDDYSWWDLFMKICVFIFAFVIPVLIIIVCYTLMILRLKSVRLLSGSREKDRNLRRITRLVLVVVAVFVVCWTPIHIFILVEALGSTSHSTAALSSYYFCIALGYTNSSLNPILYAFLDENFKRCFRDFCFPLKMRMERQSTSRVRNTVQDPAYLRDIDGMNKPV
row,Compound,inhibition
1,Cc1[nH]nc2c1C(c1ccccc1F)CC(=O)N2 (stereo not drawn),-21.3% (inactive)
2,CC(=O)/C(=N\Nc1cccc(Cl)c1)Sc1cccc2cccnc12,9.1% (inactive)
3,CCc1nnc(NC(=O)c2ccc(-c3ccccc3F)o2)s1,-18.1% (inactive)
4,CCCSc1cc(NCCOC(=O)CCC)c([N+](=O)[O-])c2nonc12,-2.8% (inactive)
5,Cc1ccc(Sc2cc(NCCCO)c([N+](=O)[O-])c3nonc23)cc1,5.8% (inactive)
6,CN(C(=O)COC(=O)c1cc2c(s1)CCCCC2)C1CCS(=O)(=O)C1 (stereo not drawn),31.3% (inactive)
7,C=CCn1c(O)c(N=NC(=S)Nc2cccc(C)c2)c2ccccc21,34% (inactive)
8,CCN(CC)CC#Cc1ccc(C)cc1,-6.4% (inactive)
9,CC(=O)N(C1CC(C)C(C#N)(C#N)C1(C#N)C#N)N(C)C (stereo not drawn),17.9% [at 20 µM] (inactive)
10,O=C(Nc1nccs1)c1sc2ccccc2c1Cl,-49.2% (inactive)
11,Cc1ccc(C)c(NC(=S)NC(NC(=O)OCc2ccccc2)C(Cl)(Cl)Cl)c1 (stereo not drawn),-2% (inactive)
12,COC(=O)Cc1cc(=O)n(-c2nc3ccccc3[nH]2)[nH]1,21.2% (inactive)
13,O=[N+]([O-])c1ccccc1OC/C(=N\O)c1ccccc1,13.6% (inactive)
14,COCCN(C(=O)c1cccc(OC)c1)c1nnc(-c2ccncc2)s1,24.5% (inactive)
15,O=C(Oc1cccc2cccnc12)c1cccc([N+](=O)[O-])c1,-16.3% [at 20 µM] (inactive)
16,CCCC(=O)N(C1CC(C)C(C#N)(C#N)C1(C#N)C#N)N(C)C (stereo not drawn),85.4% (active)
17,CC(C)Oc1ccc(N2CC(C(=O)Nc3ccccn3)CC2=O)cc1 (stereo not drawn),19.8% [at 20 µM] (inactive)
18,COc1ccc(N)c2c1C(=O)c1ccccc1C2=O,20.4% (inactive)
19,O=C(Nc1ccnc(-c2cccnc2)n1)c1ccc(Cl)cc1,-18.4% (inactive)
20,CC(C)(C)C(=O)/C(C#N)=C/c1cccs1,1.1% (inactive)
21,Cc1[nH][nH]c(=O)c1C(c1c(C)[nH][nH]c1=O)c1cn(Cc2ccc(F)cc2)c2ccccc12,53.6% (active)
22,CSc1ccc(NC(=O)N2CC=C(n3c(=O)[nH]c4ccccc43)CC2)cc1,90.6% (active)
23,N=C1SC(c2ccccc2)C(=O)N1c1ncc(Cc2ccccc2Cl)s1 (stereo not drawn),26.7% (inactive)
24,O=S(=O)(Nc1cccc2ccccc12)c1cccs1,2.3% (inactive)
25,Cc1ccc(S(=O)(=O)NN)c(C)c1N1CCCC1=O,24.2% (inactive)

row,Compound,inhibition
1,Cc1cc(NCc2ccccn2)n2c(nc3ccccc32)c1C#N,18.9% [at 20 µM] (inactive)
2,Fc1ccccc1-c1nc(-c2cnccc2C(F)(F)F)no1,11.7% (inactive)
3,Cc1cccnc1Nc1nc(-c2ccc(O)cc2)cs1,17.8% (inactive)
4,O=C(COc1ccc2c(C(F)(F)F)cc(=O)oc2c1)NCc1cccs1,-40.4% (inactive)
5,O=C1CC(C2CCCO2)C(=O)N1c1ccccc1 (stereo not drawn),-21.9% (inactive)
6,Cc1ccc(NC(=S)NCCCN2CCOCC2)cc1C,50% (active)
7,O=C(Nc1cccc(C(F)(F)F)c1)Oc1ccc(Cl)c2cccnc12,65.4% (active)
8,CS(=O)(=O)Nc1cccc2cccnc12,30.9% (inactive)
9,Nc1n[nH]c2cc(=O)n(-c3ccc(Cl)cc3)nc12,-68.5% [at 20 µM] (inactive)
10,Cc1ccc(-c2cc(C(=O)Nc3cc(C)ccc3C)[nH]n2)c(O)c1,9.1% (inactive)
11,CC(=O)Nc1ccc(NC(=O)c2nc(S(=O)(=O)Cc3ccccc3)ncc2Cl)cc1,23.7% (inactive)
12,O=C(N/N=C(\c1ccccc1)c1cccnc1)c1cc(O)ccc1O,-0.3% (inactive)
13,O=S(=O)(NCCc1ccccc1)c1ccc(-n2cnnn2)cc1,-7.2% (inactive)
14,CCCCN1C(=O)C2(OCCCO2)c2cccc(C)c21,-40.4% [at 20 µM] (inactive)
15,Cc1ccc(NC(=O)c2cc(N3C(=O)CCC3=O)ccc2N2CCOCC2)cc1,-2.1% [at 20 µM] (inactive)
16,O=C(CCN1CCN(c2ccccc2)CC1)Nc1nccs1,11.6% (inactive)
17,Cc1cc([N+](=O)[O-])nn1CC(=O)NCCc1c[nH]c2ccccc12,4.9% (inactive)
18,CCN(CC)c1cc(NCCO)c([N+](=O)[O-])c2nonc12,-13.9% (inactive)
19,COc1ccc(OC)c(NC(=O)c2cc3sccc3n2C)c1,9.4% (inactive)
20,O=C1CC[C@@H](CN(Cc2ccccn2)Cc2nc(-c3ccc(C(F)(F)F)cc3)no2)N1,3.4% [at 20 µM] (inactive)
21,CC(C)NC(=S)n1cc(C(=O)c2cc(Cl)cc(Cl)c2O)cn1,-10% (inactive)
22,Cc1cnc(C)c(N2CCN(Cc3nc(-c4ccccc4)no3)CC2)n1,-15.2% (inactive)
23,O=C(NC1CC2CCCC(C1)N2Cc1ccc(F)cc1)c1ccc(F)cc1 (stereo not drawn),13.6% [at 20 µM] (inactive)
24,O=c1cc(-c2ccccc2)nc(Cc2c(Cl)cccc2Cl)[nH]1,29.4% (inactive)
25,C(=N\Nc1nc(-c2ccccn2)nc2ccccc12)/c1ccccc1,76.2% (active)

row,Compound,inhibition
1,O=C(NNC(=O)c1ccccc1[N+](=O)[O-])c1ccccn1,-1.3% [at 20 µM] (inactive)
2,CCCCC(C(=O)OCC)C(N)Cc1ccc(F)cc1 (stereo not drawn),65.2% (active)
3,Cc1ccc(Cc2cnc(N3C(=N)SC(c4ccccc4)C3=O)s2)cc1 (stereo not drawn),37.3% (inactive)
4,Cc1c(C(C)(C)C)s/c(=N/S(=O)(=O)c2ccccc2)n1C,1.7% (inactive)
5,Cc1ccc(O)c(CO)n1,0.6% (inactive)
6,CCc1nnc(NC(=O)c2c(OC)cccc2OC)s1,-5.6% (inactive)
7,Cc1ccc(OCc2cccc(S(=O)(=O)N(C)C)c2)c([N+](=O)[O-])n1,-0.3% (inactive)
8,Cc1cccc(C)c1NC(=O)C(c1cccs1)N(Cc1ccco1)C(=O)Cn1nnc2ccccc21 (stereo not drawn),53.4% (active)
9,COc1ccc(NC(=O)CSc2nnnn2-c2ccc(OC)cc2)cc1,-1.3% (inactive)
10,CN(C)CCCNC(=S)NCCNc1nc2cc3c(cc2cc1C#N)OCO3,0.9% (inactive)
11,O=C(Cn1ncc2ccccc21)N1CCc2ccccc21,1.2% (inactive)
12,c1cnc2c(c1)ccc1cccnc12,-30.1% (inactive) and 19.4% (inactive)
13,CCN1CCN(CC(=O)N2N=C(c3cccs3)CC2c2ccc(F)cc2)C(=O)C1=O (stereo not drawn),0.6% (inactive)
14,CCCCOc1ccc(C(=O)NNC(=S)NC(=O)CC)cc1,26.3% (inactive)
15,Cc1ccc(C)c(S(=O)(=O)N2CCC3(CC2)OCCO3)c1,11.1% (inactive)
16,CCOC(=O)C(=O)N1CCC(Cc2ccccc2)CC1,31.7% (inactive)
17,C/C(=N\NC(N)=S)c1ccccc1,11.9% (inactive)
18,CCC(=O)N1CC2(CC(c3cccc(NC(=O)COc4ccc(Cl)cc4)c3)=NO2)C[C@@H]1C(N)=O (stereo partly drawn),8.3% (inactive)
19,CC(=O)c1cc(-c2ccccc2)[nH]c1N1CCOCC1,-10.8% (inactive)
20,Cc1c(N=c2scc(-c3ccccc3)n2C)c(=O)n(-c2ccccc2)n1C,16.6% (inactive)
21,Cc1c(C(=O)O)[nH]c2c1C(=O)CC(c1ccc(C(C)(C)C)cc1)C2 (stereo not drawn),14.6% (inactive)
22,NNC(=S)Nc1cccc(Cl)c1,18.7% (inactive)
23,COc1ccc(-c2c(C)[nH]n3c(=O)c(Cc4ccccc4)c(C)nc23)cc1,-5.1% (inactive)
24,CC(=O)/C(=N\Nc1ccccc1Cl)Sc1cccc2cccnc12,-17.2% (inactive)
25,Cc1ccc(NC(=S)NCCN2CCOCC2)cc1C,16.7% (inactive)

row,Compound,inhibition
1,CCOc1cc(/C=N/NC(=O)C(=O)NCCCOC(C)C)cc(Br)c1O,4.9% (inactive)
2,O=S(=O)(c1cccc2cccnc12)N1CCCCC1,2.6% (inactive)
3,CC(=O)OC[C@H]1O[C@@H](O/N=C/[C@@H](C)[C@H](OCc2ccccc2)C(C)C)[C@H](OC(C)=O)[C@@H](OC(C)=O)[C@@H]1OC(C)=O,-20.6% (inactive)
4,CCCC(=O)OCCNc1cc(Sc2nc3ccccc3[nH]2)c2nonc2c1[N+](=O)[O-],49.9% (inactive)
5,O=C(Nc1cccc(F)c1)N1CC=C(n2c(=O)[nH]c3ccccc32)CC1,46.2% (inactive)
6,COCc1nnc(NC(=O)CCCOc2ccccc2OC)s1,-4.2% (inactive)
7,CCN(CC)C(=O)Sc1cccc2cccnc12,19.2% (inactive)
8,Cc1ccc(NC(=O)c2cc(N3C(=O)C=CC3=O)ccc2N2CCOCC2)cc1Cl,-45.3% (inactive)
9,COC(=O)c1cn(NC(=O)/C=C/c2cc(OC)ccc2OC)c(=O)c2ccccc12,-8.8% (inactive)
10,O=C1COc2ccc(-c3csc(=Nc4ccc(OC(F)F)cc4)n3CC3CCCO3)cc2N1 (stereo not drawn),14.3% (inactive)
11,Cc1nc2cncc(Br)c2n1C,-11.9% (inactive)
12,CC(C)Oc1cccc(C(=O)N/N=C/c2ccoc2)c1,-11.1% (inactive)
13,CNC(=O)CSc1nc2ccccc2c(=O)n1-c1cc(OC)ccc1OC,0.7% (inactive)
14,c1cncc(-c2cn(C[C@H]3CC[C@@H]([C@@H]4CC[C@H](Cn5cc(-c6cccnc6)nn5)O4)O3)nn2)c1,-10.8% [at 20 µM] (inactive)
15,O=C(OCC(=O)c1ccc(Cl)s1)c1ccccn1,34% (inactive)
16,CCOC(=O)C1=C(CSc2nc(-c3ccncc3)ccc2C#N)OC(N)=C(C#N)C1c1ccc(OC)cc1 (stereo not drawn),-4.9% (inactive)
17,COCCN=c1scc(-c2ccc3c(c2)NC(=O)CO3)n1/N=C(\C)c1ccc(O)cc1,15.8% (inactive)
18,O=C(N/N=C/c1cc(Br)cc([N+](=O)[O-])c1O)c1ccc(NC(=O)c2ccc(F)cc2)cc1,-22.2% (inactive)
19,O=C(NC1CC2CCCC(C1)N2Cc1ccccc1)c1cccc(Cl)c1 (stereo not drawn),13.7% [at 20 µM] (inactive)
20,CC(=O)N1N=C(c2ccccc2)CC1c1cccc([N+](=O)[O-])c1 (stereo not drawn),-7% [at 20 µM] (inactive)
21,O=C1/C(=C/c2cccnc2)SC(=S)N1c1ccc(O)cc1,30.3% (inactive)
22,CN1/C(=C\C=C2/C(=O)Oc3ccccc3C2=O)C(C)(C)c2ccccc21,-18.4% (inactive)
23,C(=C\CSc1ncn[nH]1)/CSc1ncn[nH]1,0.4% (inactive)
